Results filed as inconclusive are left out. A call without a number means that no potency is given here. Calls of active or inactive are those of the source. The call rests on the fitted dose curve; in most records, active means well fitted cell-killing curve with a large enough effect; inconclusive means small, poorly fitted or top-dose-only effect; inactive means flat fitted curve, though single readings scatter.
Experiment: Cell Viability - LYMP2-020 (AID 986); further: nearly all actives have a fitted effect of over 55% in size
Details: series mostly up to 92.2 µM
Excerpt: NIH Chemical Genomics Center [NCGC]
NIH Molecular Libraries Screening Centers Network [MLSCN]
National Institutes of Environmental Health Sciences [NIEHS]
National Toxicology Program [NTP]
We have developed a 1536-well cell-based assay for quantitative high throughput screening (qHTS) against a number of cell lines to determine in vitro cytotoxicity of small molecules. This particular assay uses a human lymphoblastoid cell line (LYMP2-020) purchased from Coriell Institute for Medical Research.
NCGC Assay Protocol Summary:
The CellTiter-Glo luminescent cell viability assay (Promega) is a homogeneous method to measure the number of viable cells in culture. The end point readout of this assay is based on quantitation of intracellular ATP, an indicator of metabolic activity, using the luciferase reaction. Luciferase catalyzes the oxidation of beetle Luciferin to oxyluciferin and light in the presence of ATP. The luminescent signal is proportional to amount of ATP present.
Using the CellTiter-Glo luminescent cell viability assay, the amount of cellular ATP was measured in the lymphoblastoid cell line with complete culture medium following compound treatment for 24 hours. The assay was performed in opaque white Kalypsys 1536-well plates. In the screen, tetraoctylammonium bromide was used as positive control. Library compounds were measured for their ability to cause acute toxicity in the cell line, as reflected by a decrease in intracellular ATP levels, in a concentration-dependent manner. […] AC50 values were determined from concentration-response data modeled with the standard Hill equation.
qHTS protocol for CellTiter Glo lymphoblastoid cellular assay
[Step] [Parameter] [Value] [Description]
1. Reagent; 5 uL; 2500 lymphoblastoid cells/well
2. Time; 5 hr; 37 C incubation
4. Controls; 23 nL; Tetraoctylammonium bromide 6.4pM to 92 uM
5. Time; 24 hr; 37 C incubation
6. Reagent; 5 uL; CellTiter Glo reagent
7. Time; 30 min; Room Temperature
8. Detection; Luminescence; Viewlux plate reader
Keywords: cell viability, cytotoxicity, lymphoblastoid cell line, luminescence, NTPHTS, NTPHTS_NCGC, NIEHS, DSSTox, MLSMR, MLSCN, NIH Roadmap, qHTS, NCGC
Potency means the concentration at half of the fitted maximal effect.

Compound | Potency
CCCNC(=O)NS(=O)(=O)c1ccc(Cl)cc1 | inactive
O=c1c(-c2ccc(O)cc2)coc2cc(O)ccc12 | inactive
CN(C)CCC(c1ccccc1)c1ccccn1 (centres undefined) | inactive
O=C(O)c1cc(O)c2c(c1)C(=O)c1cccc(O)c1C2=O | inactive
CC/C(=C(\c1ccccc1)c1ccc(OCCN(C)C)cc1)c1ccccc1 | 50.1 µM (active)
O=c1[nH]cnc2c1ncn2[C@H]1CC[C@@H](CO)O1 | inactive
CCn1cc(C(=O)O)c(=O)c2ccc(C)nc21 | inactive
O=c1c(O)c(-c2ccc(O)cc2)oc2cc(O)cc(O)c12 | inactive
CC1=C(/C=C/C(C)=C/C=C/C(C)=C/C(=O)Nc2ccc(O)cc2)C(C)(C)CCC1 | 50.1 µM (active)
CC(=O)O[C@]1(C(C)=O)CC[C@H]2[C@@H]3C=C(Cl)C4=CC(=O)[C@@H]5C[C@@H]5[C@]4(C)[C@H]3CC[C@@]21C | inactive
O=C(O)Cc1cccc2ccccc12 | inactive
CCCCC1C(=O)N(c2ccccc2)N(c2ccccc2)C1=O | inactive
CC(=O)c1ccc(S(=O)(=O)NC(=O)NC2CCCCC2)cc1 | inactive
O=C1NC(=O)C(c2ccccc2)(c2ccccc2)N1 | inactive

From PubChem BioAssay (NCATS)
